Counter-ions that a name gives are not always drawn.
test system: HeLa; experiment: nuclear count per well, robust Z-score vs DMSO; higher = more cells (less toxicity); conditions: 10 µM; 6 h
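Note: Hoechst-stained nuclei counted by automated confocal imaging of four fields per well in 384-well plates, with the robust Z-score based on the per-plate DMSO median and robust SD.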

| SMILES | nuclear count per well |
| --- | --- |
| Cc1ccccc1N1C(=O)c2cc(S(N)(=O)=O)c(Cl)cc2NC1C (stereo not given) [Metolazone] | 0.605 |
| CCC1=C(C)CN(C(=O)NCCc2ccc(S(=O)(=O)NC(=O)N[C@H]3CC[C@H](C)CC3)cc2)C1=O [Glimepiride] | 0.315 |
| Nc1nc2c(nc(Br)n2[C@@H]2O[C@@H]3COP(=O)(O)O[C@H]3[C@H]2O)c(=O)[nH]1 [8-Bromo-cGMP] | 0.689 |
| COc1c(C)c2c(c(O)c1C/C=C(\C)CCC(=O)O)C(=O)OC2 [Mycophenolic acid] | -1.57 |
| CCOc1nc2cccc(C(=O)O)c2n1Cc1ccc(-c2ccccc2-c2nnn[nH]2)cc1 [Candesartan] | 0.584 |
| CO[C@@]12[C@H](COC(N)=O)C3=C(C(=O)C(C)=C(N)C3=O)N1C[C@@H]1N[C@@H]12 [Mitomycin C] | -0.569 |
| CCCCCCCCCCCCCCCCCCOC[C@@H](COP(=O)([O-])OCC[N+](C)(C)C)OC [1-Octadecyl-2-methylglycero-3 PC] | 0.129 |
| C[C@H](CCC(=O)O)[C@H]1CC[C@H]2[C@@H]3[C@H](O)C[C@@H]4C[C@H](O)CC[C@]4(C)[C@H]3C[C@H](O)[C@]12C [Cholic acid] | 0.709 |
| CSCC[C@H](NC(=O)c1ccc(NC[C@@H](N)CS)cc1-c1ccccc1)C(=O)O [FTI-276 trifluoroacetate salt] | 0.933 |
| CCC[C@H](N[C@@H](C)C(=O)N1[C@H](C(=O)O)C[C@@H]2CCCC[C@@H]21)C(=O)OCC [Perindopril Erbumine] | -1.42 |
| Nc1nc(O)c2ncn(CCC(CO)CO)c2n1 [Penciclovir] | -0.155 |
| CCC[C@H](NC(=O)/C(C#N)=C/c1cccc(Br)n1)c1ccccc1 | -2.39 |
| O=C1NCN(c2ccccc2)C12CCN(CCCC(c1ccc(F)cc1)c1ccc(F)cc1)CC2 [Fluspirilene] | 0.294 |
| Cc1[nH]cnc1CN1CCc2c(c3ccccc3n2C)C1=O | 0.399 |
| COc1cc2nc(N3CCN(C(=O)C4CCCO4)CC3)nc(N)c2cc1OC (stereo not given) | 0.393 |
| CC1=CC(=O)c2ccccc2C1=O [Menadione] | -0.0188 |
| OCCN1CCN(CCCN2c3ccccc3Sc3ccc(Cl)cc32)CC1 [Perphenazine] | -0.371 |
| CC12CC3CC(C)(C1)CC(N)(C3)C2 | -0.93 |
| CC(=O)OCOC(c1cc([N+](=O)[O-])ccc1Oc1ccc(Br)cc1)P(=O)(OCOC(C)=O)OCOC(C)=O (stereo not given) | 0.94 |
| CNC(=O)[C@H](Cc1c[nH]c2ccccc12)NC(=O)[C@@H](CC(=O)NO)CC(C)C | 0.44 |

| SMILES | nuclear count per well |
| --- | --- |
| C[C@@H]1C/C=C/C=C/C=C/C=C/[C@H](O[C@@H]2O[C@H](C)[C@@H](O)[C@H](N)[C@@H]2O)C[C@@H]2O[C@](O)(C[C@@H](O)C[C@H]3O[C@@H]3/C=C/C(=O)O1)C[C@H](O)[C@H]2C(=O)O [Natamycin] | 0.636 |
| COc1ccc2cc1Oc1ccc(cc1)C[C@H]1c3cc(c(OC)cc3CCN1C)Oc1c(OC)c(OC)cc3c1[C@H](C2)N(C)CC3 [Tetrandine] | 1.11 |
| CCOc1cc(CC(=O)N[C@@H](CC(C)C)c2ccccc2N2CCCCC2)ccc1C(=O)O [Repaglinide] | 0.716 |
| CO[C@@]1(NC(=O)C2SC(=C(C(N)=O)C(=O)O)S2)C(=O)N2C(C(=O)O)=C(CSc3nnnn3C)CS[C@@H]21 (stereo not given in full) [Cefotetan Disodium] | -0.393 |
| NC(=O)c1cccc(N)c1 [3-aminobenzamide (3-ABA)] | -0.443 |
| C=CCNc1ncnc2ccc(Br)cc12 | -1.19 |
| COC(=O)c1c(C)[nH]c(C)c1C(=O)c1ccccc1Cc1ccccc1 | 0.495 |
| C[C@H]1c2cccc(O)c2C(=O)C2=C(O)[C@]3(O)C(=O)C(C(N)=O)=C(O)[C@@H](N(C)C)[C@@H]3[C@@H](O)[C@@H]21 | 0.141 |
| OC(CNCC(O)C1CCc2cc(F)ccc2O1)C1CCc2cc(F)ccc2O1 (stereo not given) | -0.325 |
| O=C1NC(=O)C(c2ccccc2[N+](=O)[O-])=C1Nc1ccc(O)c(Cl)c1 | -0.894 |
| Clc1ccc(C(c2ccc(Cl)cc2)[n+]2ccn(CC(OCc3ccc(Cl)cc3Cl)c3ccc(Cl)cc3Cl)c2)cc1 (stereo not given) [Calmidazolium chloride] | 0.978 |
| C#C[C@]1(O)CC[C@H]2[C@@H]3CCC4=CC(=O)CC[C@@H]4[C@H]3CC[C@@]21CC [Levonorgestrel] | 0.24 |
| CO[C@H]1C[C@@H]2CC[C@@H](C)[C@@](O)(O2)C(=O)C(=O)N2CCCC[C@H]2C(=O)O[C@H]([C@H](C)C[C@@H]2CC[C@@H](OCCO)[C@H](OC)C2)CC(=O)[C@H](C)/C=C(\C)[C@@H](O)[C@@H](OC)C(=O)[C@H](C)C[C@H](C)/C=C/C=C/C=C/1C [Everolimus] | -0.691 |
| COc1cc(C(=O)NCc2ccc(OCCN(C)C)cc2)cc(OC)c1OC | -1.1 |
| C[C@H]1[C@H](NC(=O)/C(=N\OC(C)(C)C(=O)O)c2csc(N)n2)C(=O)N1S(=O)(=O)O [Aztreonam] | 0.104 |
| CC[C@]1(O)C[C@H]2CN(CCc3c([nH]c4ccccc34)[C@@](C(=O)OC)(c3cc4c(cc3OC)N(C=O)[C@H]3[C@@](O)(C(=O)OC)[C@H](OC(C)=O)[C@]5(CC)C=CCN6CC[C@]43[C@@H]65)C2)C1 [Vincristine Sulfate] | -3.14 |
| O=[N+]([O-])c1cccc2c(Br)[nH]nc12 [Bromo-7-nitroindazole] | -0.0311 |
| CCN(CC)CCNC(=O)c1cc(Cl)c(N)cc1OC | -0.369 |
| CN(C)/N=N/c1[nH]cnc1C(N)=O [Dacarbazine] | -0.758 |
| Fc1ccc([C@@H]2CCNC[C@H]2COc2ccc3c(c2)OCO3)cc1 [Paroxetine hydrochloride hemihydrate] | -0.809 |

— the supplement of paper PMC9844399
